# What was measured:
# Assay in all cases: PBM binding z-score (relative to random genomic background probes); higher = stronger binding; sequences stand for … in GC…GCGATTGACAGCGTAGAATGAAGG
# [1] = tested on: FXR:RXRa (NR concentration 270 nM, RXRa partner concentration 90 nM)
# Method in brief: (§1)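 Custom Agilent 4×180K protein-binding microarrays carried double-stranded probes, each with a 34-nt variable region. These regions held direct-repeat seeds, single-nucleotide variants, half-site ablations and random human genomic background sequences. Ligand-free nuclear receptor dimers were incubated on the arrays for 1 h, antibodies against each partner (one per run) detected binding, and scanned fluorescence was regression-normalized. Binding z-scores take the random background probes as reference.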
# [2] = tested on: LXRa:RXRa (NR concentration 270 nM, RXRa partner concentration 90 nM)
# Method in brief: as §1
# [3] = tested on: LXRa homodimer (NR concentration 270 nM)
# Method in brief: as §1
# [4] = tested on: LXRb:RXRa (NR concentration 270 nM, RXRa partner concentration 90 nM)
# Method in brief: as §1
# [5] = tested on: LXRb homodimer (NR concentration 270 nM)
# Method in brief: as §1
# [6] = tested on: PPARa:RXRa (NR concentration 270 nM, RXRa partner concentration 90 nM)
# Method in brief: as §1
# [7] = tested on: PPARg:RXRa (NR concentration 180 nM, RXRa partner concentration 90 nM)
# Method in brief: as §1
# [8] = tested on: PPARg:RXRa 270nM:90nM, anti-RXR (NR concentration 270 nM, RXRa partner concentration 90 nM)
# Method in brief: as §1
# [9] = tested on: PPARg:RXRa 30nM:10nM, anti-RXR (NR concentration 30 nM, RXRa partner concentration 10 nM)
# Method in brief: as §1
# [10] = tested on: PPARg:RXRa 90nM:30nM, anti-RXR (NR concentration 90 nM, RXRa partner concentration 30 nM)
# Method in brief: as §1
# [11] = tested on: PPARg:RXRa DBDmut IVT, anti-RXR (DBD mutation: RXRa K156A/R161A, NR concentration 270 nM, RXRa partner concentration 90 nM)
# Method in brief: as §1
# [12] = tested on: PPARg:RXRa IVT, anti-PPARg (NR concentration 270 nM, RXRa partner concentration 90 nM)
# Method in brief: as §1
# [13] = tested on: PPARg DBDmut:RXRa IVT, anti-PPARg (DBD mutation: PPARg1 K132A/R137A, NR concentration 270 nM, RXRa partner concentration 90 nM)
# Method in brief: as §1
# [14] = tested on: PPARg DBDmut IVT, anti-PPARg (DBD mutation: PPARg1 K132A/R137A, NR concentration 270 nM)
# Method in brief: as §1
# [15] = tested on: PPARg homodimer (NR concentration 180 nM)
# Method in brief: as §1
# [16] = tested on: PXR:RXRa (NR concentration 270 nM, RXRa partner concentration 90 nM)
# Method in brief: as §1
# [17] = tested on: PXR homodimer (NR concentration 270 nM)
# Method in brief: as §1
# [18] = tested on: RARa:RXR (NR concentration 270 nM, RXRa partner concentration 90 nM)
# Method in brief: as §1
# [19] = tested on: RARa homodimer (NR concentration 270 nM)
# Method in brief: as §1
# [20] = tested on: RARb:RXRa (NR concentration 270 nM, RXRa partner concentration 90 nM)
# Method in brief: as §1
Sequence,PBM binding z-score [1],PBM binding z-score [2],PBM binding z-score [3],PBM binding z-score [4],PBM binding z-score [5],PBM binding z-score [6],PBM binding z-score [7],PBM binding z-score [8],PBM binding z-score [9],PBM binding z-score [10],PBM binding z-score [11],PBM binding z-score [12],PBM binding z-score [13],PBM binding z-score [14],PBM binding z-score [15],PBM binding z-score [16],PBM binding z-score [17],PBM binding z-score [18],PBM binding z-score [19],PBM binding z-score [20]
CCTCGGAGGATAACAGGAGGTCAGAGCTGCCAGA,0.758,2.44,2.34,1.24,-0.35,1.61,0.275,-0.114,-0.739,-0.596,-0.616,0.0476,-0.938,-1.92,1.75,1.78,0.657,2.39,0.565,1.99
TCTACCAGGCCAGAGGGTCACTCAAGAGGTACGG,1.36,1.24,-0.237,1.38,-0.315,2.65,2.06,3.41,3.25,3.44,1.61,1.75,-0.383,-0.224,1.12,1.82,-0.126,2.67,0.116,2.51
ACCCGGAGGACAAAGGTCAGAGCTACGCCAGTGA,4,4.23,1.65,3.55,0.448,5.01,6.33,6.32,3.97,5.95,0.224,2.99,-0.0126,-0.296,2.98,4.14,0.302,5,0.962,4.51
TCTGCTAAGTCAGTTGGTCAGCTAACGAGCTGCC,-0.309,-0.429,-0.729,-0.89,-0.474,-0.235,-1.04,0.263,1.09,0.712,0.523,0.0659,-0.684,-0.363,-1.05,-0.607,-0.707,-0.273,-1.36,0.0945
GCAGACAGGTGAAACGCAGGTAACTTAGGGTGGC,0.0644,-0.18,-0.522,-0.226,-1.05,0.666,0.771,0.226,-0.508,-0.022,1.09,0.626,-0.0838,-0.922,-0.576,-0.333,-0.519,0.279,-0.246,0.798
GCTTACGGGACAAAGGTTATAGCATGAATAGAAT,1.23,1.56,0.265,2.04,-0.135,4.42,7.78,7.39,6.27,8.27,1.28,3.13,0.314,1.06,1.03,1.57,0.222,2.59,0.238,1.81
CGAACGAGGGCATGAGTTGATAGCTAATGCCGAT,0.677,0.398,-0.532,0.00979,-0.952,1.51,1.53,1.5,0.214,0.782,2.71,2.2,0.229,-0.661,0.249,0.689,0.178,0.401,0.0358,2.08
AATACAGGGTCATCGTAGGCCAGAGTTCGCACAG,7.34,6.57,3.73,4.63,1.44,5.93,7.18,6.46,2.9,5.18,2.96,4.45,1.89,1.85,3.53,5.76,2.02,5.59,0.95,4.33
CGTCCAAGGTCAATGCTAGGTCCGTGAAAGCATT,6.89,4.45,0.519,3.53,0.496,4.84,3.19,3.97,0.655,2.86,2.99,3.02,0.341,-0.534,3.68,3.8,0.579,4.21,1.32,4.91
CTACCAAGGTGAACACGGTCGTTGATTACTATTC,0.926,0.679,0.219,1.01,-0.319,1.35,0.647,0.659,-0.147,0.147,2.72,2.43,0.613,-0.0431,0.251,0.292,0.00892,0.57,0.749,1.88
ATCGTAAGGTCGACGAGGTGAGTATACACCGTTT,3.07,1.79,-0.0992,1.66,0.155,3.03,1.36,1.25,0.685,0.918,0.226,1.61,0.856,0.0648,0.926,2.17,0.476,2.39,0.139,3.08
ATCGAAAGGTCGAGGTGAGTATAGAGAAAGGGAA,4.21,3.57,0.072,2.77,0.504,4.79,3.78,3.66,1.28,2.62,0.752,2.38,0.636,0.688,1.8,2.49,0.362,3.37,0.75,4.18
TCGAGTATGTTAGTCGGGGCATTCAGCCAACATA,-0.336,-0.354,-0.761,0.103,-0.713,-0.0801,-0.372,0.0519,0.966,0.691,0.962,0.119,-0.528,-0.979,-0.491,-0.224,-0.529,-0.247,-0.841,0.204
CTCGAAAGGTCGTGCTCAGGTGAATATACCAAAC,5.33,4.19,0.375,3.82,0.534,5.05,2.81,3.84,1.1,2.6,0.879,2.15,0.682,0.68,1.34,3.6,0.506,4.28,0.678,3.92
